Results on eight compounds are retold here after PubChem BioAssay (NCI).

This is part of a sample that, as a whole, favours compounds with a hit. Of some 83,000 tested, about 20% had one in any assay.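 In brief: 96-well plates, 48 h treatment, single concentration, percent growth endpoint.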 Values without a mark were called inactive. Calls of active or inactive are those of the source. Rule for the calls: active = growth percent below 10; inactive = the rest.

Common to all, as to assay: NCI-60 one-dose screen, 48 h (100 = growth as untreated, 0 = no growth, -100 = all killed)
Holding throughout (conditions): 10 µM

Experiment [1] deals with DU-145 prostate.
Experiment [2] relates to MALME-3M melanoma.
For experiment [3], the system named is MDA-MB-231 breast.
The subject of experiment [4] is RXF 393 renal.
The test system of experiment [5] is SF-268 CNS.
The subject of experiment [6] is SF-295 CNS.
The subject of experiment [7] is SF-539 CNS.
Experiment [8] concerns UACC-257 melanoma.
Experiment [9] deals with M14 melanoma.
Experiment [10] concerns HCT-15 colon.
Experiment [11] relates to HT29 colon.
In experiment [12] the test system is SNB-75 CNS.
In experiment [13] the test system is SNB-19 CNS.
Experiment [14] concerns U251 CNS.
The test system of experiment [15] is PC-3 prostate.
In experiment [16] the test system is SK-MEL-5 melanoma.
Experiment [17] relates to UACC-62 melanoma.
Experiment [18] relates to LOX IMVI melanoma.
In experiment [19] the test system is SK-MEL-28 melanoma.

For the compound `CN1CCN(C2=Nc3ccccc3Oc3ccc(Cl)cc32)CC1`, the growth is 108% in [1]; 91.7% in experiment [2]; 76% in [3]; 108% in experiment [4]; 109% in experiment [5]; 94.8% in [6]. Moreover, the growth in experiment [7] was 111%; in [8], 96.5%; in experiment [9] it was 103%; in experiment [10] it was 103%; in [11] it was 88.3%; in [12], 59.5%. For the same compound, the growth in experiment [13] is 104%; in experiment [14], 102%; in experiment [15], 83.8%; in experiment [16] it was 96.7%; in [17] it was 98.7%; in experiment [18], 103%. Moreover, the growth in experiment [19] is 110%.
On to `C[N+]1(CCCCC[N+]2(C)CCCC2)CCCC1`, for which the growth was 93.2% in experiment [1]; 90% in experiment [2]; 89.5% in experiment [3]; 122% in experiment [4]; 97.1% in experiment [5]; 123% in experiment [6]. Also, the growth was 93.7% in experiment [7]; 102% in [8]; 98.5% in experiment [9]; 103% in experiment [10]; 102% in experiment [11]; 110% in experiment [12]. Besides, the growth was 96.8% in [13]; 108% in [14]; 86.3% in experiment [15]; 103% in experiment [16]; 102% in [17]; 105% in experiment [18]. The growth in experiment [19] was 105%.
In the case of `CC1/C=C/C=C/C=C/C=C/C=C/C=C/C=C/C(O[C@@H]2O[C@H](C)[C@H](O)[C@@H](O)[C@@H]2N)CC(O)C(C(=O)O)C(O)CC(=O)CC(O)CC(O)CC(O)CC(=O)CCCC(=O)CC(=O)OC1C(C)CC(C)C(O)CC(=O)c1ccc(N)cc1` (stereo not given in full), the growth in experiment [1] was -98.7% (active); in experiment [2], -92.5% (active); in experiment [3] it was -94.8% (active); in experiment [4], -90.9% (active); in [5], -95.8% (active); in experiment [6] it was -95.3% (active). Further, the growth in experiment [7] was -71.4% (active); in experiment [8] it was -99.7% (active); in experiment [9] it was -88.7% (active); in experiment [10], -95.5% (active); in experiment [11], -76.7% (active); in [12] it was -96.6% (active). Moreover, the growth is -99% (active) in [13]; -100% (active) in [14]; -95.7% (active) in experiment [15]; -99% (active) in experiment [16]; -98.7% (active) in experiment [17]; -96.9% (active) in experiment [18]. For the same compound, the growth in [19] is -94.3% (active).
Take `O=C1Cc2cc(CCN3CCN(c4nsc5ccccc45)CC3)c(Cl)cc2N1`: the growth in experiment [1] was 95.4%; in experiment [2], 94.2%; in [3], 89.5%; in experiment [4], 91.7%; in experiment [5] it was 92.9%; in experiment [6] it was 91.9%. Further, the growth in experiment [7] is 105%; in experiment [8], 86.3%; in [9] it was 105%; in [10], 85.1%; in [11], 90.1%; in experiment [12], 78.8%. In addition, the growth is 94.1% in experiment [13]; 94.7% in experiment [14]; 72.3% in experiment [15]; 92% in experiment [16]; 84.8% in experiment [17]; 96.8% in [18]. Further, the growth in experiment [19] is 90.3%.
Regarding `CCc1c2c(nc3ccc(OC(=O)N4CCC(N5CCCCC5)CC4)cc13)-c1cc3c(c(=O)n1C2)COC(=O)[C@]3(O)CC`, the growth in experiment [1] is -5.72% (active); in [2], 36.2%; in [3], 102%; in experiment [4], 37.7%; in [5], 12.5%; in [6], -24.5% (active). In addition, the growth in [7] is -22.1% (active); in experiment [8], 57.6%; in [9], 2.35% (active); in experiment [10], 53.1%; in experiment [11] it was 28.8%; in [12], -5.06% (active). In addition, the growth in experiment [13] was 26%; in experiment [14] it was 13.6%; in experiment [15], 40.9%; in [16], -11.9% (active); in experiment [17] it was 17.9%; in experiment [18], 4.61% (active). Further, in experiment [19], the growth is 67%.
Take `CN1C(C(=O)Nc2ccccn2)=C(O)c2sc(Cl)cc2S1(=O)=O`: the growth was 106% in experiment [1]; 102% in experiment [2]; 105% in [3]; 111% in experiment [4]; 100% in experiment [5]; 94.8% in [6]. The growth in experiment [7] is 117%; in experiment [8], 100%; in experiment [9], 108%; in [10] it was 112%; in experiment [11], 103%; in experiment [12] it was 89.5%. Also, the growth is 104% in [13]; 95.4% in [14]; 87.9% in experiment [15]; 102% in [16]; 92.4% in [17]; 96% in [18]. In addition, the growth in experiment [19] was 102%.
For the compound `C[C@]12CCC3c4ccc(O)cc4C[C@@H](CCCCCCCCCS(=O)CCCC(F)(F)C(F)(F)F)C3C1CC[C@@H]2O` (stereo not given in full), the growth was 103% in experiment [1]; 103% in [2]; 79.5% in experiment [3]; 87.5% in experiment [4]; 97.1% in experiment [5]; 42.8% in experiment [6]. Moreover, the growth in experiment [7] was 86.4%; in [8] it was 91.5%; in experiment [9], 100%; in experiment [10], 71.6%; in experiment [11], 72.1%; in [12], 64.4%. The growth in [13] is 89.8%; in experiment [15], 52.5%; in experiment [16] it was 76%; in [17], 83.3%; in experiment [18], 90.1%; in [19] it was 97.1%.
`CC(C)Cc1ccc([C@H](C)C(=O)O)cc1`: the growth in experiment [1] was 122%; in experiment [2] it was 107%; in experiment [3], 108%; in experiment [4] it was 114%; in experiment [5] it was 111%; in [6] it was 99%. For the same compound, the growth in experiment [7] was 104%; in [8], 107%; in experiment [9], 101%; in experiment [10], 97%; in experiment [11] it was 106%; in experiment [12], 79.4%. In addition, the growth in [13] is 108%; in experiment [14], 101%; in experiment [15] it was 93.6%; in experiment [16], 102%; in experiment [17] it was 103%; in experiment [19], 109%.
